# In the library only some 12% were active in any assay of this set; here they are far more common.
# FMDV antiviral: blocks foot and mouth disease virus; FMDV antiviral cell-based qHTS; Potency, µM (series often up to 57.9 µM), for the others: at the highest dose activity change, negative = inhibition, actives largely listed as inhibitors; 410,000 tested, 1.2% active; AID 1159524; calls by dose curve; tested in HEK293T cells; also: read-out not given here; potency is read from the fitted curve at half-maximal effect; % is scaled to controls: 0 for no effect and ±100 for the full control effect; nearly all actives have a fitted effect of over 45% in size
# Cycloheximide cs: counter-screen for Shiga toxin inhibitors: cycloheximide protein synthesis inhibition. cell reporter, cycloheximide protein synthesis inhibition counterscreen. max response, %. 300,000 tested, 12% active; in the data active = max response mostly above about 13%, no sharp cut-off; inactive = mostly below about 14%; also: read at 38.3 µM for the half of the compounds with a filed dose; 0% is about no effect
# Sm TGR inh: inhibitors of Schistosoma mansoni thioredoxin glutathione reductase; Potency, µM (series often up to 114 µM), for inactives: top-dose activity change, negative = inhibition, hits mostly inhibitors; purified TGR, DTNB reduction, TNB absorbance 405 nm; 360,000 tested, 3% active; AID 485364; active = well fitted inhibition curve with a large enough effect; inconclusive = small, poorly fitted or top-dose-only effect; inactive = no such curve, though single readings can be large or run the other way; also: potency is read from the fitted curve at half-maximal effect; % is scaled to controls: 0 for no effect and ±100 for the full control effect; nearly all actives have a fitted effect of over 60% in size
#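 TGR 20 nM + NADPH 100 uM (dispensed conc.), cpd preinc 15 min RT; start with NADPH (500 uM addition) then DTNB (15 mM addition). Kinetic TNB absorbance, 405 nm filter. Four-parameter Hill fit across titration.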
# Shiga toxin inh: blocks Shiga toxin action in Vero cells. 290,000 tested, 9.2% active. Vero cells, Shiga toxin protein synthesis inhibition reporter. inhibition, % at 38.7 µM. AID 2315; in the data active = inhibition mostly above about 28%, no sharp cut-off; inactive = mostly below about 43%; also: 0% is about no effect
# * marks the source's active call; other numbers are inactive results; ? = inconclusive; . = no result shown.
SMILES,FMDV antiviral,Cycloheximide cs,Sm TGR inh,Shiga toxin inh
FC(F)(F)c1ccccc1-c1ccc2ncnc(N3CCOCC3)c2c1,-47%,.,.,.
CC1(C)C[C@@H]2C(=O)CCC3O[C@@]3(C)CCC21 (stereo partly specified),2%,.,.,.
Cc1ccc(-c2csc(NC(=O)Cc3ccc(F)cc3)n2)o1,4%,15*,7.1µM*,37
O=c1[nH]c(=S)[nH]c(O)c1N=Nc1ccc(SC(F)F)cc1,-41%,33*,8%,25
O=C(CC1C(=O)NCCN1Cc1ccc(F)cc1Cl)NC1CCCCCCC1 (stereo unspecified),-6%,-3,?,14
CC(C)c1ccccc1NC(=O)c1ccc2ncsc2c1,?,30*,3%,39*
O=C(NCc1cccnc1)c1cc(-c2cccs2)on1,87%,60*,-20%,37*
COc1cccc(OCc2nnc(-c3cccs3)o2)c1,.,33*,1%,33*
O=C(NCc1ccco1)c1ccc2c(c1)N(Cc1ccc(F)cc1)C(=O)c1ccccc1S2=O (stereo unspecified),-12%,.,0%,.
Cc1ccccc1OCc1nnc(SCc2cc(=O)c3cccc(F)c3[nH]2)n1C,-4%,.,5%,.
CCOc1ccc(Nc2ncnc(N)n2)cc1,.,18,-11%,45*
CCc1cc(C(=O)Nc2ccccc2)cs1,21%,41*,-7%,106*
O=C(NC1CCCCC1)Oc1ccccc1,54%,30*,25%,51
COc1ccc(-c2nc3ccccc3n2Cc2ccc(Cl)cc2)cc1,-25%,.,7%,.
O=C(COC(=O)c1cc(-c2ccco2)nc2ccccc12)NCc1ccc2c(c1)OCO2,-10%,-1,8.9µM*,-2
O=C(O)Cc1sc(Nc2ccccc2)nc1-c1ccc(Cl)cc1,63%,42*,45µM*,119*
Cc1ccc(NC(=O)/C=C/c2ccc(S(=O)(=O)N3CCOCC3)cc2)cc1S(=O)(=O)N(C)C,35µM*,.,.,.
COc1ccc(-c2ccc(CCC(=O)O)n2-c2cc(OC)ccc2OC)cc1,-1%,.,.,.
CCCC(=O)N1CCN(c2nc3ccccc3s2)CC1,2%,42*,6%,42*
O=C(Nc1nccs1)c1ccc(COc2ccccc2Cl)o1,27%,60*,-23%,81*
CC(=O)N1[C@H](Cc2ccccc2)C=C[C@]1(C)C(=O)NCCc1c[nH]c2ccccc12,5%,0,-1%,-5
CCCCCCCCCCCCCCCCn1cc[n+](Cc2ccccc2)c1C,.,-8,.,-23
Cc1cccc2nc(CSc3ccccc3N)cn12,-3%,.,.,.
Cn1c(NCc2cccc(Br)c2)nc2ccccc21,24%,13*,4%,26*
Cc1cc(C)nc(N/N=C/c2cccc([N+](=O)[O-])c2)n1,2%,12,25%,29
SMILES,FMDV antiviral,Cycloheximide cs,Sm TGR inh,Shiga toxin inh
COc1ccc(-c2cc3c(=O)n(CC(=O)NCCCN4CCC(Cc5ccccc5)CC4)ncn3n2)cc1,0%,23*,-1%,45*
O=C(CSc1nnc(Cc2ccccc2)n1C1CCCCC1)N1CCOCC1,46%,16*,-3%,-25
COC(=O)c1ccc2nc(-c3ccc4c(c3)OCO4)cn2c1,0%,40*,7%,69*
COc1ccccc1CNC(=O)CCCCn1c(=O)c2ccccc2n(CC(=O)Nc2cccc(Cl)c2)c1=O,-21%,.,9%,.
CCc1nn(CC(=O)NCCc2ccc(OC)c(OC)c2)c(=O)c2cc3occc3n12,-10%,.,-7%,.
CC(=O)c1cccc(Nc2ccc3cc(S(=O)(=O)N4CCCC4)ccc3n2)c1,-8%,.,-7%,.
CSc1nccc(-c2cc(Cl)c3c(c2)CC(CNC(=O)c2ccc(C)nc2)O3)n1 (stereo unspecified),-20%,.,.,.
Cc1cccc(N2C(=O)CC(N3CCC(c4nc5ccccc5[nH]4)CC3)C2=O)c1 (stereo unspecified),3%,1,35µM*,-13
O=C(COc1ccc(C(=O)c2ccc(F)cc2)cc1)Nc1cccc(S(=O)(=O)N2CCOCC2)c1,32µM*,.,.,.
O=C(CNS(=O)(=O)c1cccs1)Nc1ccc2c(c1)OCCO2,34%,43*,0%,90*
COc1ccc(OCCNc2cc(N3CCCCC3)ccc2[N+](=O)[O-])cc1,-21%,0,0%,20
CN(/N=C/c1ccncc1)c1cnn(-c2ccc(F)c(Cl)c2)c(=O)c1Cl,-11%,27*,0%,46*
O=C(Nc1ccc2oc(-c3cc(Br)ccc3Cl)nc2c1)c1cc2ccccc2o1,-15%,.,14%,.
C=CCn1c(-c2ccccc2)c[nH]c1=S,61%,50*,1%,78*
C/C(=C\C(=S)Nc1ccccc1)Nc1cccc2ccccc12,21%,41*,-13%,68*
COc1ccc(-c2csc(-c3nc(-c4ccc(Br)s4)cs3)n2)cc1F,5%,.,-8%,.
CCOC(=O)C(=Cc1ccc(F)cc1)C(=O)OCC,.,-6,16µM*,-18
COC(=O)c1ccc2c(=O)n(CCCCCC(=O)N3CCN(c4cc(Cl)ccc4C)CC3)c(=O)[nH]c2c1,14µM*,.,-11%,.
c1cc2c(cc1NC1CCCCCC1)OCO2,21%,16*,?,11
COc1ccc(CC(=O)c2ccc(OC)c(OC)c2)cc1,22%,23*,3%,130
CCCCNC(=O)CN1CCN(c2ncc(NC(=O)c3ccc(Cl)cc3)cc2C(=O)O)CC1,-16%,.,-19%,.
Cc1cccc(NCCC(=O)c2ccc(Br)cc2)c1,.,24*,5.6µM*,42
COC(=O)/C(=C/c1ccco1)NC(=O)c1ccco1,-16%,-1,40µM*,-17
Cc1nnc(NC(=O)C2CC(=O)N(c3ccc4c(c3)OCCO4)C2)s1 (stereo unspecified),-12%,.,3%,.
CCOC(=O)c1cc2c(s1)-c1ccccc1CC2,33%,37*,-15%,67*
SMILES,FMDV antiviral,Cycloheximide cs,Sm TGR inh,Shiga toxin inh
O=C(O)c1ccccc1-c1ccccc1C(=O)Nc1ccc(OC(F)(F)F)cc1,-15%,-1,-21%,-9
CC1=NN(C(N)=S)C(=O)C1N=Nc1c(Cl)cc([N+](=O)[O-])cc1Cl (stereo unspecified),-12%,18*,-25%,27*
CC(=O)NCCCNc1ccc([N+](=O)[O-])cc1,9%,23*,0%,35*
COc1cccc(N2CC(NC(=O)c3cccs3)CC2=O)c1 (stereo unspecified),-14%,.,10%,.
CCNc1ncc2nc(-c3ccc(F)cc3)c(=O)n(CCOC)c2n1,-8%,.,.,.
Cc1ccc(S(=O)(=O)Nc2cccc(-c3ccc(N4CCCCCC4)nn3)c2)cc1C,68%,39*,-28%,115*
O=C(NCC1CCCO1)Nc1cc(Cl)cc(Cl)c1 (stereo unspecified),39%,6,.,21
O=C(COc1ccccc1)Nc1cccc(-c2nnc(-c3ccccc3)o2)c1,-8%,20*,-1%,72*
O=C(O)c1cc([N+](=O)[O-])c(Sc2nc3ccccc3[nH]2)c([N+](=O)[O-])c1,-7%,-4,1.8µM*,21
S=c1nc(-c2ccccc2Cl)[nH][nH]1,5%,-2,.,-17
O=[N+]([O-])c1cc(C(F)(F)F)ccc1NCCc1c[nH]c2ccc(O)cc12,?,3,-16%,20
C=CCOC(=O)COc1ccc2c(C)c(CC)c(=O)oc2c1,-2%,-2,2%,-5
Nc1ccccc1NC1=CC(=O)CC(c2ccccc2)C1 (stereo unspecified),.,22*,6%,45
